A selection: hits, their analogues and other compounds. The true share with any hit is near 6.1%.
D1 ag = human D1 receptor agonism; AID 504660; HEK293 T-REx D1 cells, calcium flux, agonist mode; 1% of 360,000 active; activation, % at 2 µM; in the data active = activation above about 30%
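Inducible HEK293 T-REx D1 cells, force-coupled to calcium signalling, were plated at 4000 cells/well with tetracycline and held overnight at 30 C. After no-wash calcium dye loading, compound-evoked calcium rise over 180 s flagged agonists.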
DRD3 antagonist = D3 dopamine receptor (human) antagonism | 2.5% of 360,000 active | AID 652054 | max response, negative = inhibition, % | D3R cells, DiscoveRx beta-arrestin luminescence, antagonist mode; stronger effect = lower value | P35462; in the data active = max response below about -50%; inconclusive = no clear call, values can overlap the other calls
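Cells plated overnight at 1500 cells/well, then exposed to library compounds with dopamine controls for 90 minutes at 37 degrees C. DiscoveRx reagent added for 30–60 minutes at room temperature; luminescence read, quantitative HTS format.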
ERG Ets-DNA blk = inhibitors of human ERG Ets domain-DNA interaction | fluorescence polarization, His-ERG Ets domain / labelled DNA | Potency, µM (highest dose often 76.9 µM), most hits filed as inhibitors | 0.028% of 370,000 active; active = well fitted inhibition curve with a large enough effect in the polarisation, with a control signal flat; inconclusive = small, poorly fitted or top-dose-only effect, or effect the other way, or a change in a side signal; inactive = no such curve, though single readings can be large or run the other way; the % refers to the polarisation;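 note: polarization taken with two DNA probes labelled with fluorescein and Texas red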
Target sequence (P11308 whole entry, looked up, the tested form may be a part): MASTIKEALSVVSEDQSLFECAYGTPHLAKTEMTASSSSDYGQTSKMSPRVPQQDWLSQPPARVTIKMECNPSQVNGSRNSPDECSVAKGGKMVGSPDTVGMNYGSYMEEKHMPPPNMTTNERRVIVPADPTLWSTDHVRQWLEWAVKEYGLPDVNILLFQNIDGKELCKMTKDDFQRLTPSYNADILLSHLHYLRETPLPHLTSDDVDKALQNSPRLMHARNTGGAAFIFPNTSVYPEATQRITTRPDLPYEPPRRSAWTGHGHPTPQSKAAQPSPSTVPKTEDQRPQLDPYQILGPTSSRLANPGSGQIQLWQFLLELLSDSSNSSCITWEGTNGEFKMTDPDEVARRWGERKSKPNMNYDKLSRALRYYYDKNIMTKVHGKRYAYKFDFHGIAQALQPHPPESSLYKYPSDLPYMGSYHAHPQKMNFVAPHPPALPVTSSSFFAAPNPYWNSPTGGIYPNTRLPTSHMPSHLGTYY
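His-tagged ERG Ets domain (1 uM in the protein solution; 300mM KCl, 50mM Tris-HCl, 1mM EDTA, 1mM DTT, pH 7.5) received compound, then a probe mix of 5 nM fluorescein-DNA and 100nM Texas-615-DNA. Fluorescence polarization was read for both dyes.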
D1 antag = blocks dopamine activation of the human D1 receptor; HEK293 TREx D1 cells, calcium flux, dopamine EC80; stronger effect = lower value; 3.2% of 360,000 active; activity change, negative = inhibition, % at 10 µM; P21728; in the data active = activity change below about -30%
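HEK293 T-REx cells expressing inducible, force-coupled D1 receptor; no-wash Ca dye, 30–90 min RT. Cmpd → 180 s read at 1 Hz → EC80 DA → 180 s read.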
D1 PAM = enhances dopamine response at the human D1 receptor; P21728; HEK293 TREx D1 cells, calcium flux, dopamine EC20 potentiation; potentiation, % at 10 µM; 0.036% of 360,000 active; in the data active = potentiation above about 30%
D3 ag = D3 dopamine receptor (human) agonism. P35462. D3R DiscoveRx beta-arrestin cells, luminescence, 90 min. max activation, %. 0.58% of 410,000 active. AID 652048; in the data active = max activation above about 30%
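Agonist-mode cell screen: cells plated at 1500/well and incubated overnight at 37 °C, then exposed to library compounds for 90 min at 37 °C. Detection reagent was added for 30–60 min at room temperature, and luminescence was read.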
Numbers stand for hits; . = inactive; ? = inconclusive; / = not tested or not shown; ! = not confirmed by another sample.

SMILES	D1 ag	DRD3 antagonist	ERG Ets-DNA blk	D1 antag	D1 PAM	D3 ag
CC(=O)Nc1cc[n+](C(C)C(=O)c2ccc(Br)cc2)cc1 (stereo not drawn)	.	-84	.	.	.	.
Cc1ccc(-c2csc(N3CCN(c4cc5c(cc4Cl)nc(C)n5CCN4CCCCC4)CC3)n2)cc1	.	?	.	-38.7	.	.
CCOC(=O)Nc1ccc2c(c1)N(C(=O)CCN1CCN(CCO)CC1)c1ccccc1S2	/	.	.	/	/	.
Cc1ccc(NC(=O)N2CCC(c3nc4c(nnn4Cc4cccc(Cl)c4)c(=O)[nH]3)CC2)cc1	.	.	.	-47	.	.
COc1cc(C(C)=O)ccc1OCC(O)CN1CCN(c2cc(C)cc(C)c2)CC1 (stereo not drawn)	.	-55.5	.	.	.	.
COCCNC(=S)N/N=C/c1ccc2c(c1)OCCO2	.	.	.	.	.	.
O=C(c1ccc(Br)o1)N(Cc1ccccc1)c1ccccn1	.	.	.	.	.	32
CCOC(=O)c1nnn(-c2nonc2N)c1CSc1ccccn1	.	.	.	.	.	.
Cc1ccc(-n2c(CCC(=O)O)ccc2-c2cccs2)cc1	.	.	.	.	.	.
CNC(=S)N1CCN(c2ccc(OC)cc2)CC1	.	.	/	.	.	.
CCOC(=O)c1c(NC(=O)COc2ccccc2F)sc2c1CCCC2	.	/	.	.	.	.
O=S(=O)(Nc1ccc(N=Nc2ccccc2)cc1)c1ccccc1	.	-52	.	.	.	.
O=C(NCc1cccnc1)Nc1ccc(Cl)c(Cl)c1	.	.	.	-46	.	.
CCC1CN(C(=O)N2CCC(C(=O)NCCN(CC)CC)CC2)c2cc(C)ccc2O1 (stereo not drawn)	.	/	.	.	.	.
C/C(=N/OCC(=O)Nc1ccccc1)c1cccs1	31	.	.	.	.	.
O=C(c1[nH]nc2c1CCc1ccccc1-2)N1CCN(Cc2ccc3c(c2)OCO3)CC1	.	?	.	.	.	.
CCCCc1nn2c(=O)cc(COC(=O)c3ccc4c(c3)OCO4)nc2s1	.	/	.	.	.	.
Cc1cccc(C(=O)N2CCN(c3ccc([N+](=O)[O-])c(NCc4ccco4)c3)CC2)c1	.	.	.	-67	.	.
CC1(C)Oc2ccc3ccc(=O)oc3c2/C(=C/NCCN/C=C2\C(=O)C(C)(C)Oc3ccc4ccc(=O)oc4c32)C1=O	.	/	/	.	.	/
Oc1c(C=NCc2ccncc2)sc2ccccc12	.	-100	.	.	.	.
CC(C)(C)C(=O)NC1=NN(c2c(Cl)cc(Cl)cc2Cl)C(=O)C1	.	-59	.	.	.	.
O=C(Nc1ccc(Cl)cc1)c1ccc2nsnc2c1	.	.	.	-46.9	.	.
Cc1cccc(-c2nc(SCc3cc(=O)c4cccc(F)c4[nH]3)n[nH]2)c1	.	/	.	.	.	.
COc1ccc(C(=O)Nc2ccccc2C(=O)Nc2ccccc2C(=O)O)cc1	.	.	.	.	.	.
O=C(CN(C(=O)c1csnn1)c1ccccc1C(F)(F)F)NCc1ccccc1	.	.	.	.	.	.
SMILES	D1 ag	DRD3 antagonist	ERG Ets-DNA blk	D1 antag	D1 PAM	D3 ag
CCOC(=O)C1C(=O)C=C(/C=C/c2ccc(N(C)C)cc2)CC1c1ccccc1 (stereo not drawn)	229.7	.	.	.	.	.
CN(C)S(=O)(=O)c1ccc(NC(=O)CN2CCN(c3ccccn3)CC2)cc1	.	.	.	.	.	66
CC(=O)Nc1ccc(OCC(O)CN2CCN(S(=O)(=O)c3ccc(NC(C)=O)cc3)CC2)cc1 (stereo not drawn)	.	.	.	-34	.	.
COc1ccccc1OCc1nc(-c2cccc(C)c2)no1	.	/	.	.	.	.
O=C(Cn1cc(S(=O)(=O)Cc2ccccc2Cl)c2ccccc21)Nc1ccc(F)cc1F	.	/	.	.	.	.
CC1=C(C#N)C(c2ccc3ncccc3c2)C(C#N)=C(C)N1	.	-61	/	.	.	.
COc1cccc(NC(=O)c2ccc(-c3nc(COc4ccccc4)c(C)o3)cc2)c1	.	/	.	.	.	62
Cc1ccc(S(=O)(=O)N/N=C/c2c[nH]c3ccccc23)cc1	.	.	.	-49	.	.
COc1ccc(N2CCN(C(=O)C3CCN(S(=O)(=O)c4c(C)noc4/C=C/N(C)C)CC3)CC2)cc1	.	.	.	.	.	.
Cc1ccc2nc(/C(C#N)=C\c3cc(O)ccc3[N+](=O)[O-])[nH]c2c1	.	.	.	.	.	.
COc1cccc(-c2nn(-c3ccc(C)cc3)cc2C(=O)NCC2CCCO2)c1 (stereo not drawn)	.	.	.	.	.	.
O=C(Nc1ccc(Cl)cc1)c1ccc(-c2ccccn2)s1	.	.	.	.	.	.
Cc1ccc(N2C(=O)C(CN(C)C)C2c2ccccc2)cc1 (stereo not drawn)	.	.	.	.	.	.
Cc1cc(-c2nnc3n2N=C(C(C)(C)C)CS3)n[nH]1	.	-52.0	.	.	.	.
CCOC(=O)C1C(=O)NC(c2ccccc2)=NC1c1ccc(C(C)C)cc1 (stereo not drawn)	.	.	.	-34	.	.
O=S(=O)(CC(CN1CCOCC1)N1CCOCC1)c1ccccc1 (stereo not drawn)	.	.	.	.	.	.
Cc1nc2c(-c3ccccc3)c(C)nn2c(C)c1CCC(=O)NCc1ccccc1	.	/	.	.	.	.
COc1ccc(-c2nc(SCC(=O)Nc3ccc4c(c3)OCCO4)c(-c3ccc(F)cc3)[nH]2)cc1	.	/	.	.	.	.
CCN(CC)C(=O)[C@H]1C[C@H](CC(=O)NCCC2=CCCCC2)C(=O)N2CCc3c([nH]c4ccc(Cl)cc34)[C@]12C	/	.	.	/	/	.
Cc1cc(Br)ccc1OCCCCN1CCCCC1	.	-50.9	.	.	.	.
CC1CCN(c2nc(-c3ccc(Br)cc3)nc3ccccc23)CC1	.	/	.	.	.	.
COc1ccc(Cl)cc1Cn1c(C)c(C(=O)NCc2cccc(C(F)(F)F)c2)sc1=O	/	-60	/	/	/	.
CC(C)c1ccc(Nc2nc(N3CCOCC3)nc(N3CCOCC3)n2)cc1	/	-74	/	/	/	.
CC(C(=O)OCC(=O)Nc1ccc2c(c1)OCO2)N1C(=O)c2ccccc2C1=O (stereo not drawn)	.	.	.	.	.	.
CC1(C)Cc2c(sc(NC(=O)c3ccc4ncsc4c3)c2C(N)=O)C(C)(C)N1	.	.	.	.	.	.
COc1ccc(S(=O)(=O)N(Cc2cc3cc(C)ccc3[nH]c2=O)CC2CCCO2)cc1 (stereo not drawn)	.	.	.	.	.	.
